Bioassay records (PubChem)
Compounds with a hit are over-represented: about 9% of the library has one in this group of screens.
G9a inh = qHTS Assay for Inhibitors of Histone Lysine Methyltransferase G9a | Histone-lysine N-methyltransferase EHMT2 (Homo sapiens), Q96KQ7 | G9a H3K9 monomethylation, AlphaScreen, 2 h | Potency, µM (series often up to 102 µM), for the others: at the top dose activity, negative = inhibition, usual class: inhibitors | 350,000 compounds, 8.8% hits | AID 504332, 2011; also: % is scaled to controls: 0 for no effect and ±100 for the full control effect; nearly all actives have a fitted effect of over 75% in size
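Using a bead-based AlphaScreen, monomethylated H3K9 product from 2 h room-temperature reactions (G9a 20 nM, peptide 500 nM, SAM 20 uM) was detected with 0.5 ug/mL rabbit anti-H3K9me1 antibody.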
JMJD2A Tudor = qHTS Assay for Inhibitors of JMJD2A-Tudor Domain; Potency, µM (highest dose often 114 µM), inactives show top-dose activity change, negative = inhibition, usual class: inhibitors; AlphaScreen JMJD2A-Tudor / H3K4me3 peptide binding; Lysine-specific demethylase 4A (Homo sapiens), O75164; 390,000 compounds, 4.4% hits; also: % is scaled to controls: 0 for no effect and ±100 for the full control effect; nearly all actives have a fitted effect of over 50% in size
HP1b binding inh = HTS for Inhibitors of HP1-beta Chromodomain Interactions with Methylated Histone Tails. 390,000 compounds, 0.56% hits. Potency, µM (series often up to 114 µM), inactives show at the highest dose activity change, negative = inhibition, usual class: inhibitors. Chromobox protein homolog 1 (Homo sapiens), P83916. AlphaScreen HP1-beta / biotin-H3K9me3 peptide binding; also: nearly all actives have a fitted effect of over 70% in size
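HP1-beta protein (50 nM final) preincubated 30 min at room temperature with biotinylated H3(1-18)K9me3 peptide (50 nM) in PBS pH 7.4, 0.01% Tween-20, then compound added for 30 min. AlphaScreen streptavidin donor/nickel chelate acceptor beads (10 ug/mL final), 30 min dark, luminescence read.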
PLK1 PBD block = qHTS for Inhibitors of PLK1-PDB (polo-like kinase 1 - polo-box domain): Primary Screen. AID 720504, 2013. Plk1 PBD binding of FITC phosphopeptide, fluorescence polarization. Serine/threonine-protein kinase PLK1 (Homo sapiens), P53350. 360,000 compounds, 2.8% hits. Potency, µM, without a hit: max response, negative = inhibition, hits mostly inhibitors; also: series mostly up to about 57 µM; % is scaled to controls: 0 for no effect and ±100 for the full control effect; nearly all actives have a fitted effect of over 65% in size
12-LOX inh = Primary qHTS assay for inhibitors of human arachidonate 12S-lipoxygenase (ALOX12): Round 2; purified 12hLO, xylenol orange hydroperoxide absorbance; Potency, µM (doses to about 108 µM), inactives show at the top dose activity change, negative = inhibition, actives largely listed as inhibitors; 580,000 compounds, 1.1% hits; AID 1671190, 2021; also: % is scaled to controls: 0 for no effect and ±100 for the full control effect
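Purified human 12hLO at 150 nM in 25 mM Hepes, 0.01% Triton X-100, pH 7.0, preincubated 15 min at room temperature with compound. Reaction started with 40 uM arachidonic acid, 30 min at room temperature. Hydroperoxide measured by Fe-xylenol orange, 573/405 nm absorbance ratio.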
BAZ2B inh = qHTS Assay for Inhibitors of BAZ2B. AlphaScreen BAZ2B-H3K14Ac peptide displacement. Potency, µM (top dose mostly 114 µM), for the others: top-dose activity change, negative = inhibition, hits mostly inhibitors. 360,000 compounds, 4.4% hits. AID 504333, 2011; also: % is scaled to controls: 0 for no effect and ±100 for the full control effect; nearly all actives have a fitted effect of over 60% in size
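BAZ2B (50 nM) with biotin-H3(5-23)K14Ac peptide (50 nM) in PBS pH 7.4, 0.01% Tween-20, preformed 30 min, then compound 30 min at room temperature; top concentration 110uM. AlphaScreen streptavidin donor/nickel chelate acceptor beads (10 ug/mL final), 20 min dark, signal read.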
* = called active by the depositor; ? = inconclusive; / = no result given; ! = not confirmed by another sample; [ ] = remark or other dose. Calls follow the shape of the dose curve; as a rule, active = well fitted curve in the direction sought with a large enough effect; inconclusive = small, poorly fitted or top-dose-only effect, or another doubt; inactive = no such curve, though single readings can be large; an effect the other way counts as inactive or inconclusive. Potency is read from the fitted curve at half-maximal effect.

SMILES	G9a inh	JMJD2A Tudor	HP1b binding inh	PLK1 PBD block	12-LOX inh	BAZ2B inh
COc1ccc(C(=O)NNC(=O)Cc2nc3nc(C)cc(C)n3n2)cc1	0.35µM*	9%	43%	-9%	-2%	-35%
O=C(OCc1ccccc1)N1CCCC2CC1c1ccccc12 (configuration not stated)	/	/	/	-3%	-7%	/
CCOC(=O)c1cc(S(=O)(=O)N2CCN(c3ccc(OC)cc3)CC2)[nH]n1	?	-33%	15%[57 µM]	/	?	-25%
O=C(COC(=O)c1cc([N+](=O)[O-])ccc1N1CCOCC1)Nc1ncc(Cl)cc1Cl	9%[12.7 µM]	?	1%	-14%	203%	45µM*
COc1cc(C(=O)NCc2nc3ccccc3n2CC(C)C)cc(OC)c1OC	/	/	/	/	-11%	/
Cc1ccc(NNC2CC(=O)N(c3cccc(Cl)c3)C2=O)cc1 (configuration not stated)	10µM*	-33%	35%	-15%	20µM*	?
COc1cc(/C=C/c2cc[n+](C)cc2)ccc1OCC(=O)Nc1ccc(Cl)c(Cl)c1	?	-13%	15%	1%	50µM*	?
Oc1c(Cl)cc(Cl)cc1C1Nc2ccccc2-n2cccc21 (configuration not stated)	?	-10%	23%	1%	191%	-4%
CC1CCCCN1S(=O)(=O)c1ccc(S(=O)(=O)N2CCN(c3ccccc3)CC2)cc1 (configuration not stated)	50µM*	-1%	30%	0%	-15%	7%
CCOC(=O)C1(CCCc2ccccc2)CCN(C(=O)CSC)CC1	2%	-8%	26%	-11%	?	-9%
CCOC(=O)CN1NC2(CCCCCCC2)NC1=S	2.2µM*	28µM*	41%	-1%	0%	-21%
C=CC[C@H]1C=C[C@@H](C(C(=O)OC)C(=O)OC)CN1C(C)=O	/	?	?	24µM*	-6%	/
Cc1cccc(NC(=O)C2CCCN(c3nc4ccccc4s3)C2)c1C (configuration not stated)	2%[59 µM]	-3%	33%	/	-4%	1%
Cc1ccc(C)c(S(=O)(=O)NCCOc2nc(NC(C)C)nc(NC(C)C)n2)c1	-15%	-19%	26%	-16%	7%[57.4 µM]	4%
Cc1cccc(NC(=O)CSc2nnnn2C2CCCC2)c1	17%	-4%	1%	-7%	-10%	-1%
CCCC(=O)Nc1ccc(NC(=O)c2ccccn2)cn1	?	3.2µM*	9%	-10%	0%	-24%
CCC(c1nnnn1CCc1ccccc1)N1CCN(c2ccc(OC)cc2)CC1 (configuration not stated)	11µM*	-33%	-5%	-1%	4%	?
Fc1ccccc1Cn1nnc2c(-n3ccnc3)ncnc21	-30%	56µM*	-11%	24µM*	0%	2%
O=C(O)Cc1cccc(OCCCN(Cc2cccc(C(F)(F)F)c2Cl)CC(c2ccccc2)c2ccccc2)c1	18µM*	/	/	/	24µM*!	/
c1ccc(-c2cc(-c3ccncc3)nc3ccc4ccccc4c23)cc1	29%[59 µM]	-5%	43%	-1%	-5%	6%
O=C(NCc1ccccn1)C1CCC(=O)N1C1CCCC1 (configuration not stated)	/	79µM*	20%	-6%	?	/
O=C(Nc1ccccc1F)c1coc(=O)c(Br)c1	10%[59 µM]	?	5%	-13%	?	?
CC(C)c1cccc(OCCCCN(C)C)c1	4µM*	?	?	-6%	-30%	?
CC(=O)c1ccc2c(c1)Nc1ccccc1S2	2.8µM*	-7%[57.1 µM]	-1%	-11%	0%	4%
Cc1cc(O)c(C=Nc2cccc(Cl)c2)c(=O)o1	?	-29%	28%	-4%	-9%	-7%
SMILES	G9a inh	JMJD2A Tudor	HP1b binding inh	PLK1 PBD block	12-LOX inh	BAZ2B inh
Cc1cnc([N+](=O)[O-])n1CCOC(=O)NC(=O)c1c(F)cccc1F	-6%	-6%	34%	2%	-3%	-11%
C=CCN1C(=O)/C(=C2/Sc3ccc(OC)cc3N2CC)SC1=S	6%[0.501 µM]	-28%	19%	-16%	15%	-2%
CCCc1cc(=O)oc2cc(OCC(=O)NCC3CCC(C(=O)O)CC3)ccc12 (configuration not stated)	?	-1%	56%	-6%	4%	-14%[57.1 µM]
O=C1c2cccc3c(N4CCCCC4)ccc(c23)C(=O)N1c1ccccc1O	0%	17%	73%	10%	-150%	9%
CC1=CC(=Nc2c(C)n(C)n(-c3ccccc3)c2=O)C=CC1=O	10µM*	/	/	/	/	45µM*
CCN1C(=NCCCCO)N[C@@H](c2cccc(F)c2)C(C(=O)OC)=C1C	10%[12.7 µM]	?	1%	-10%	-27%	?
Cc1cc(Cl)cc(Br)c1OCCCNCC(C)O (configuration not stated)	3%	3%	47%	-3%	11%	-17%
Cn1c(=O)c([N+](=O)[O-])c(NCc2ccccc2)c2ccccc21	50µM*	-6%	40%	-2%	?	-1%
CC(C)Cn1c(N)c(C(=O)COC(=O)c2cc(C(F)(F)F)nc3ccccc23)c(=O)n(C)c1=O	?	-32%	8%	5%	2%	-32%
O=C(CS(=O)(=O)c1ccc(F)cc1)N1CCOCC1	38%	11%	51%	-1%	0%	-3%
NS(=O)(=O)c1ccc(CCNc2nc(CN3CCOCC3)nc3sc4c(c23)CCC4)cc1	13µM*	-23%	21%	-13%	?	-30%
Cc1sc(N)nc1-c1c(C)n(C)c2ccccc12	45µM*	-31%	2%	?	?	?
Cn1ccnc1-c1nc2ccccc2[nH]c1=O	2.5µM*	35µM*	20%	-5%	7%[57.4 µM]	18µM*
CC1(c2cccnc2)N(Cc2ccccc2)C(=O)OC12CCN(C(=O)COc1ccccc1)CC2 (configuration not stated)	/	/	/	/	-4%	/
COc1ccc(C(=O)OCC(=O)c2c(N)n(C)c(=O)n(C)c2=O)cc1OC	-24%	1%[57.1 µM]	22%	-12%	3%	-8%
CCOC(=O)C1=C(C)N(CC(C)C)C(=O)/C1=C\c1ccc(OCC(=O)Nc2ccccc2)cc1	50µM*	-36%[57.1 µM]	-5%	-9%	15%	-37%[57.1 µM]
